This is part of a sample that, as a whole, favours compounds with a hit. Of some 79,000 tested, about 15% had one in any assay. Active and inactive are the calls of the source. No stated cut-off is given here; in the data, active means growth inhibition above about 70%; inactive means the rest.

The nature of this test: NCI Yeast Anticancer Drug Screen. Data for the bub3 strain (AID 167). Particulars: S. cerevisiae bub3 mutant strain, at 5.0 µM (retest, dose inferred, filed as 0.5), active compounds read high. The essentials:
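Inhibition values come from growth of compound-treated mutant yeast normalised to vehicle-treated controls.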
As to `CC12CCCCC1CCC(Br)C2=O` (centres undefined), the growth inhibition is -57% (inactive). Under `CC(C)c1cc(O)c(C(C)(C)C)cc1Cl` stands -11% (inactive); under `CCCOC(=O)CCCC(=O)N(CC)CC`, -4% (inactive). The value for `CCOC(=O)c1cc(Cc2ccccc2)c(=O)n(C)c1-c1ccccc1` was 5% (inactive); that for `COS(=O)c1cc(Cl)cc(Cl)c1OC(=O)CSSCC(=O)Oc1c(Cl)cc(Cl)cc1S(=O)OC` (centres undefined) was 92% (active). The value for `ICCCCSc1cc(-c2ccccc2)[o+]c2ccccc12` was 7% (inactive); that for `Nc1cc(Cl)c2c(c1)Cc1ccccc1-2` was -6% (inactive). Take `Cc1ccc(S(=O)(=O)NCCSSCCNS(=O)(=O)c2ccc(C)cc2)cc1`: the growth inhibition is 1% (inactive). Under `OC(Cc1cccnc1)(c1ccccc1)c1ccc(Cl)cc1` (centres undefined) stands -3% (inactive); under `Cc1ccc(C2=CC(=O)/C(=C\C(=O)c3ccc(Cl)cc3)O2)cc1`, 22% (inactive). With `O=C(Nc1ncnc2c1ncn2C1CC(O)C(CO)O1)c1ccccc1` (centres undefined), the growth inhibition is -2% (inactive). Under `O=C1CSC(=S)N1c1ccc(F)cc1F` stands -3% (inactive); under `CCCOC(=O)C(Br)C(Br)C(=O)OCCC` (centres undefined), 46% (inactive); under `c1ccc2nc3[nH]c4ccccc4c3cc2c1`, 18% (inactive). With `O=S(=O)(c1ccc(NC(=S)NCc2ccncc2)cc1)N1CCCCC1`, the growth inhibition was -31% (inactive). Under `Nc1ccccc1Sc1ccccc1` stands 37% (inactive).

For `CCC(Cl)COP(=O)(OCC(Cl)CC)OC(c1ccc(Cl)c(Cl)c1)P(=O)(OCC(Cl)CC)OCC(Cl)CC` (centres undefined), the growth inhibition was -3% (inactive). Regarding `O=C(O)/C=C\c1cc2ccccc2c2ccccc12`, the growth inhibition is 8% (inactive).

For `COC(=O)C1C2CC3c4[nH]c5cc(OC)c(Br)cc5c4CCN3CC2CC(OC(=O)c2cc(OC)c(OC)c(OC)c2)C1OC` (centres undefined), the growth inhibition is -16% (inactive).

For `Cc1c2ccnc(-c3ccc(F)cc3)c2cc2c1[nH]c1ccccc12`, the growth inhibition is -2% (inactive). Under `COc1cc2cc[n+]3c4ccc([N+](=O)[O-])cc4ccc3c2cc1OC` stands 43% (inactive); under `CCCCCCCCC1N(C)CCCN1C`, -52% (inactive). Under `CC1(C)OC2C(COC(c3ccccc3)(c3ccccc3)c3ccccc3)OC(n3cnc4c(=O)[nH]cnc43)C2O1` (centres undefined) stands 30% (inactive); under `COc1cccc2c1C(=O)c1c(O)c3c(c(O)c1C2=O)C[C@@](O)(C(=O)CO)C[C@@H]3OC1CC(N(C)C)C(O)C(C)O1` (some centres undefined), 95% (active).

The values above are taken from PubChem BioAssay (NCI).
